# An excerpt weighted towards active compounds, which were near 4.3% of everything screened.
# PfHsp40 rescue – restores yeast growth despite PfHsp40 toxicity. growth rescue, % at 12.5 µM. hit rate 0.68% among 340,000. AID 504582. S. cerevisiae expressing PfHsp40, growth rescue, ATP luminescence; in the data active = growth rescue above about 28%, passing the limit was not always enough; inconclusive = no clear call, values can overlap the other calls;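 note: yeast W303a lacking pdr1 and pdr3 grown in galactose medium; growth measured after three days at 30 °C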
# MazEF act – MazEF (E. coli) toxin RNase activation; hit rate 0.32% among 350,000; activation, % at 20 µM; FAM/BHQ RNA-DNA oligo cleavage fluorescence, 5 h; P0AE70; in the data active = activation above about 50%
# Target sequence (P0AE70 whole entry, looked up): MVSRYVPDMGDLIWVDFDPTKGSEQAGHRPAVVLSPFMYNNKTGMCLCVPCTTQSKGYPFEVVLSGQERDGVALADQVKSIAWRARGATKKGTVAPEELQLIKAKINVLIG
# BoNT F protease – inhibitors of Botulinum neurotoxin F light chain protease. Multiplex microsphere protease cleavage assay, flow cytometry. inhibition, % at 10 µM. hit rate 0.22% among 360,000; in the data active = inhibition above about 35%, passing the limit was not always enough; inconclusive = no clear call, values can overlap the other calls; note: plate controls were buffer without enzyme for full effect and enzyme alone for no effect
# Bead autofluor – compound fluorescence in toxin protease inhibitor counterscreen. compound autofluorescence counterscreen, microsphere flow cytometry; active compounds read high. AID 624483. hit rate 3.1% among 360,000. fluorescence intensity (no concentration beside the values); in the data active = fluorescence intensity above about 16000; inconclusive = no clear call, values can overlap the other calls
# Anthrax LF prot – blocks Bacillus anthracis lethal factor protease; P15917; multiplex microsphere protease cleavage assay, LF; inhibition, % at 10 µM; hit rate 0.12% among 360,000; note: plate controls were buffer without enzyme for full effect and enzyme alone for no effect
# BoNT-A LC inh2 – BoNT A light chain protease inhibition | multiplex microsphere protease substrate cleavage, flow cytometry | inhibition, % at 10 µM | hit rate 0.17% among 360,000 | AID 588499; note: plate controls were buffer without enzyme for full effect and enzyme alone for no effect
# An asterisk follows results filed as active; i = inactive; u = inconclusive; x = no result given. Cut-off read from the data, not from the text of the source, unless noted: active = inhibition above about 30%; inconclusive = no clear call, values can overlap the other calls; inactive = below that.
SMILES,PfHsp40 rescue,MazEF act,BoNT F protease,Bead autofluor,Anthrax LF prot,BoNT-A LC inh2
CCNc1nc(Oc2ccc(C(=O)OCC)cc2)nc(SC)n1,1.6,-3.4,1.9,5151,0.9,0.1
CC(=NCc1cccnc1)c1c(O)n(-c2ccccc2)c(=O)[nH]c1=O,-1.1,-10.0,-3.6,20066*,-3.4,-2.2
COc1cc(NC(=O)c2cc(C)on2)cc(C(=O)Nc2cccc(C(F)(F)F)c2)c1,50.4*,1.7,-0.9,3728,-3.5,-0.2
CN(Cc1ccccc1)C(=O)COC(=O)C1CCN(S(=O)(=O)c2ccc3c(c2)OCCO3)CC1,2.3,6.6,x,x,x,x
Cc1cc(C)cc(C(=O)O/N=C(\N)c2ccc(Br)cc2)c1,0.7,14.1,5.8,20148*,-12.4,5.4
CCOc1cc(S(=O)(=O)NCc2ccccc2)c(OCC)cc1-n1cnnn1,-0.5,-13.9,5.0,21889*,-2.5,u
CCCCS/C(=C(/C#N)C(N)=O)c1cc2c([nH]1)CCCC2,0.2,6.6,-0.5,22456*,-3.1,u
CCCOc1ccc(/C=C/C(=O)NC2CCCCC2)cc1,-1.5,11.1,-16.0,3629,-7.9,0.5
Cc1ccc(NC(=O)c2cc(N3C(=O)C=CC3=O)ccc2Cl)cc1C,293.9*,2.9,4.2,2495,-0.8,0.4
CNC(=O)/C(C#N)=C/c1c(N2CCCCCC2)nc2ccccn2c1=O,-0.5,6.0,19.0,4156,2.1,-0.3
C=CC(=O)N1c2ccccc2Sc2ccc(NC(=O)OCC)cc21,1.7,4.9,0.3,3047,-0.8,-0.3
O=C(/C=C/[C@H]1O[C@@H](n2ccc(=O)[nH]c2=O)[C@H](O)[C@@H]1O)NCCc1c[nH]c2ccccc12,x,x,-3.6,4411,8.9,-0.6
O=C(C1CCC(CNc2c(N3CCCCC3)c(=O)c2=O)CC1)N1CCCC1 (stereo unspecified),-0.1,8.0,0.1,5819,-0.6,-0.9
CCn1c(/C=C/c2ccc(O)c(O)c2)nc2ccccc2c1=O,1.1,121.3*,-16.1,3365,17.3,1.4
CCC(C)(C(=O)NC1CCCC1)N(C(=O)c1cnccn1)c1c(C)n(C)n(-c2ccccc2)c1=O (stereo unspecified),1.4,-3.6,2.9,21671*,-0.2,u
COc1ccccc1N1CCN(Cc2cccc(OC)c2OC)CC1,0.2,-1.2,5.6,5575,5.1,0.4
Cc1ccc(C)c(CSc2nnc([C@@H](N)C(C)C)o2)c1,-1.0,-2.0,-3.9,16262*,1.8,-0.2
O=C(O)c1c2c(nc3ccc(F)cc13)CCC2,-0.8,2.1,6.2,20799*,-0.3,6.0
c1ccc(-n2nnnc2SCc2cn3ccccc3n2)cc1,-0.8,7.3,-8.9,u,-6.2,0.0
CCCn1c(=S)[nH]c2cc(C(=O)N3CCc4ccccc43)ccc2c1=O,2.3,7.5,-2.8,21147*,-1.4,-1.8
CCOc1ccc(-c2nnc3sc(COc4ccccc4)nn23)cc1,0.5,0.8,-7.4,11014,-3.0,-2.2
CCC(=O)Nc1cc(-c2nn(C)c(=O)c3ccccc23)ccc1N1CCOCC1,-0.1,7.6,5.3,9232,3.2,1.5
Cc1ccc2[nH]c3c(=O)n(CCCN4CCN(C)CC4)cnc3c2c1,1.4,2.5,-5.7,23434*,-0.3,-3.2
COc1ccc2c(c1OC)C(=O)OC2n1c(O)c(N=NC(C)=O)c2ccccc21 (stereo unspecified),1.8,13.6,-0.8,6059,-7.0,-0.2
C=CCn1c(=O)c2c(nc3n2CCN3c2cccc(Cl)c2C)n(C)c1=O,1.5,0.4,-2.4,16780*,-2.7,-0.2
SMILES,PfHsp40 rescue,MazEF act,BoNT F protease,Bead autofluor,Anthrax LF prot,BoNT-A LC inh2
O=c1cc(O)nc(-c2ccc(Cl)cc2)s1,-1.7,-11.5,-5.3,2591,0.0,-0.5
COC(=O)c1c(NC(=O)c2ccoc2C)sc2c1CCC2,-0.5,-4.6,-18.0,4198,-6.5,-1.3
O=C(NCc1ccco1)c1cc(-c2ccccc2)nn1CC1CC(c2cccnc2)=NO1 (stereo unspecified),0.7,-4.0,-7.9,4155,-1.2,0.3
O=C(NC1CCCC1)C(c1ccco1)N(Cc1ccccc1)C(=O)c1csnn1 (stereo unspecified),0.0,-2.8,-2.4,20226*,-0.7,u
CCCCOC(=O)CCCN1C(=O)/C(=C2\SC(=S)N(CCCC(=O)OCCCC)C2=O)SC1=S,x,-2.7,20.6,4596,45.2*,65.3*
CCOc1ccc(-c2nnc(SCc3nc4ccccc4[nH]3)n2N)cc1,0.1,0.4,-5.3,22829*,-0.3,-2.1
COCCN1CCc2c(C)nc3c(-c4ccc(OC)c(OC)c4)cnn3c21,-0.4,7.1,1.8,9041,-11.0,1.1
